Pin1 inh – human Pin1 inhibition | Potency, µM (titrated, usually from 115 µM), for inactives: top-dose activity, negative = inhibition, hits mostly inhibitors | Pin1 FP peptide displacement, HiFluor488, 10 min | 390,000 compounds, 0.009% hits | AID 504891; active means well fitted inhibition curve with a large enough effect in the polarisation, with a control signal flat, not every such curve was filed as active; inconclusive means small, poorly fitted or top-dose-only effect, or effect the other way, or a change in a side signal; inactive means no such curve, though single readings can be large or run the other way; the % refers to the polarisation
Target sequence (Q13526 whole entry, looked up): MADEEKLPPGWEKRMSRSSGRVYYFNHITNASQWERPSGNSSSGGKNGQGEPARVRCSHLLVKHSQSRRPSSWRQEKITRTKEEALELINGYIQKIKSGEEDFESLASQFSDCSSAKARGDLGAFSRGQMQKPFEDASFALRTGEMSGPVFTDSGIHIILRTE
Tb PFK block – inhibitors of T. brucei phosphofructokinase; T. brucei PFK, ADP-Glo luminescence; Potency, µM (highest dose often 57.5 µM), without a hit: at the top dose activity, negative = inhibition, most hits filed as inhibitors; 330,000 compounds, 0.17% hits;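 further: 0% = uninhibited 1x PFK enzyme wells and -100% = no-enzyme wells; nearly all actives have a fitted effect of over 60% in size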
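1.25 nM PFK with 0.5 mM F6P and 0.1 mM ATP in 0.1 M TEA pH 8.0, 5 mM MgCl2, incubated 45 min at room temperature; ADP measured by ADP-Glo luminescence; compounds titrated up to 57 uM.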
GLS inhibitor – blocks human kidney-isoform glutaminase activity. 410,000 compounds, 0.21% hits. GLS enzymatic activity, qHTS titration. Potency, µM (highest dose often 45.5 µM), for the others: at the top dose activity change, negative = inhibition, actives largely listed as inhibitors. O94925
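hKGA in 45 mM KH2PO4 (pH 8.2), 0.02% Tween-20 with compound, then 1mM L-Glutamine (stock as added) plus glutamate oxidase/HRP/Amplex red coupling mix. Fluorescence read initially and after 30 min at RT; signal change reflects glutamate formation.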
PGK inhibitor – T. brucei PGK inhibition; Potency, µM (series often up to 57.5 µM), for the others: top-dose activity change, negative = inhibition, hits mostly inhibitors; 380,000 compounds, 0.043% hits; PGK/GAPDH coupled, Kinase-Glo luminescence, 60 min; P07378; AID 602233; further: nearly all actives have a fitted effect of over 60% in size
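Recombinant glycosomal PGK reaction used 1,3-bisphosphoglycerate generated in-well by GAPDH (100nM final) in 100mM TEA pH 7.6, 5mM MgCl2, 0.01% Tween-20. After 60 minutes at room temperature, ATP was read by Kinase-Glo Plus luminescence end-point.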
VDR inhibitor – vitamin D3 receptor (human) inhibition; AID 504847; 400,000 compounds, 0.93% hits; VDR-SRC2-3 peptide fluorescence polarization, 2 h; P11473; Potency, µM, inactives show max response, negative = inhibition, actives largely listed as inhibitors
Target sequence (P11473 whole entry, looked up): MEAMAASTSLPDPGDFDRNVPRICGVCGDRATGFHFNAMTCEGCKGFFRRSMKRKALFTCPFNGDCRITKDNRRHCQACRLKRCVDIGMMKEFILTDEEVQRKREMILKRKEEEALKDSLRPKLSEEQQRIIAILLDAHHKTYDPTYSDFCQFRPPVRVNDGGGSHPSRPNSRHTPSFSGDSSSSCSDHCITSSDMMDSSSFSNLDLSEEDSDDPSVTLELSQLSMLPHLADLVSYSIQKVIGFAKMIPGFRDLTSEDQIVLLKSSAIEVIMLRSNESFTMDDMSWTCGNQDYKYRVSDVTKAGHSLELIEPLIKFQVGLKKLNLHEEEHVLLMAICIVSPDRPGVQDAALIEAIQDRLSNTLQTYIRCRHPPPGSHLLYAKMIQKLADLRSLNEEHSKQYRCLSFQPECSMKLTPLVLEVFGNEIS
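Compounds are added to VDR with labelled SRC2-3 coactivator peptide and held 2 h at room temperature. Inhibition of the VDR–peptide interaction is then read as a change in fluorescence polarization.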
An asterisk follows results filed as active; i = inactive; ? = inconclusive; / = no result shown; ! = not active in a repeat. An excerpt weighted towards active compounds, which were near 1.1% of everything screened. Unless noted, the call rests on the fitted dose curve; in most records, active means well fitted curve in the direction sought with a large enough effect; inconclusive means small, poorly fitted or top-dose-only effect, or another doubt; inactive means no such curve, though single readings can be large; an effect the other way counts as inactive or inconclusive. Unless noted, on the % scale 0 is the no-effect control and ±100 the full control effect; potency means the concentration at half of the fitted maximal effect.

SMILES	Pin1 inh	Tb PFK block	GLS inhibitor	PGK inhibitor	VDR inhibitor
NC(=O)SCC(=O)Nc1ccc(Cl)cc1	-6.1%	?	0.1%	-0.3%	28.2µM*
Cc1ccccc1C(=O)N1CCC(C(=O)N2CCN(c3ncccn3)CC2)CC1	1.8%	-3.2%	-2.1%	-0.2%	5.9%
COC(=O)/C=C/c1cc(O)ccc1O	/	/	/	/	-6.1%
Cc1ccc(-n2nc(C(=O)Nc3cccc(C#N)c3)c3c4ccccc4n(C)c3c2=O)cc1	-6.2%	/	-7.5%	/	-21.7%
COc1cc(/C=C/C(=O)c2cccs2)cc(OC)c1OC	/	/	/	/	12.6µM*
CCOC(=O)c1nn(-c2ccc(OC)cc2)c(=O)c2c(N)scc12	-2.5%	-23.4%	1.4%	i	17.8µM*
CCc1ccccc1NC(=O)c1cccc(NC(=O)/C=C/c2ccco2)c1	23.8%	-13.1%	0.1%	-1.7%	-18.4%
CC[C@H]1C=C[C@@H](C(C(=O)OC)C(=O)OC)CN1C(C)=O	19.6%	/	17.1%	-2.3%	79.4µM*
O=C(N/N=C/c1cccc(F)c1)c1cc(-c2ccco2)nc2ccccc12	/	-1.4%	12.6µM*	?	-5.6%
CCOC(=O)C(=Cc1ccc(F)cc1)C(=O)OCC	/	1.9%	/	/	/
CCOC(=O)c1c(C)[nH]c(C)c1S(=O)(=O)N(C)CC(=O)Nc1ccc(C)c(F)c1	-3.7%	/	-5.2%	i	2.1%
Cc1cc(Br)cc(Br)c1OCC(=O)NNC(=O)Nc1ccccc1	-0.3%	/	-12.7%	-0.2%	14.4%
Cc1ccc(C2C(C#N)=C(N)Oc3n[nH]c(-c4ccccc4)c32)o1 (stereo unspecified)	21.8%	1.3%	?	0.7%	25.1µM*
Cc1ccc(N2CCN(C(=S)c3ccc(-c4ccccc4[N+](=O)[O-])o3)CC2)cc1	0.4%	1.0%	14.4%	2.7%	?
CCc1ccc(NC(=O)C(C)Sc2nc(-c3ccco3)c(C#N)c(=O)[nH]2)cc1 (stereo unspecified)	-19.3%	1.1%	20µM*	-14.3%	?
CC1(C)Cc2c(sc3ncn4c(=S)[nH]nc4c23)CO1	-1.5%	-7.2%	12.6µM*	-8.9%	?
Cc1cc(C)cc(N2C(=O)C=CC2=O)c1	1.5%	/	-8.6%	4.5%	39.8µM*
COC1=C(c2ccccc2)C(=O)c2ccccc2C1=O	?	3.3%	-8.5%	-10.4%	-20.2%
COc1ccccc1C(=O)Nc1ccc(-c2nc3cc(C)cc(C)c3o2)cc1	?	/	-0.7%	/	89.1µM*
COc1ccc2cc(-c3nc4ccc(C(=O)O)cc4[nH]3)c(=O)oc2c1	?	/	-15.6%	-5.1%	0.2%
Cc1cc2ccccc2n1CCNC(=O)c1ccc(Br)o1	?	-1.2%	-2.6%	-6.5%	79.4µM*
COc1ccc(OC)c(C2CC(=O)N3CN(c4ccc(C)c(Cl)c4)CSC3=C2C#N)c1 (stereo unspecified)	15.8%	-18.4%	9.7%	i	15.8µM*
COc1ccc(Cl)cc1-c1ccc(C(=O)O)o1	/	/	/	/	112µM*
COc1ccc(C(=O)/C=C/c2ccc(OC)c(O)c2)c(F)c1	-5.6%	?	17.6%	-6.1%	89.1µM*
Cc1ccc(CNC(C)(C)CO)cc1	1.3%	-4.0%	7.4%	-3.1%	6.4%
SMILES	Pin1 inh	Tb PFK block	GLS inhibitor	PGK inhibitor	VDR inhibitor
CCNc1nc(NCC)n2c(SCC(=O)Nc3ccc(Br)cc3F)nnc2n1	-5.1%	?	20.3%	-23.1%	70.8µM*
Cc1ccc(C(=Cc2ccc([N+](=O)[O-])cc2)C(=O)O)cc1	/	/	8.0%	-8.0%	/
O=C(COc1ccccc1-c1nc(-c2ccccc2)no1)Nc1cccc([N+](=O)[O-])c1	-0.1%	/	-13.9%	-7.1%	4.0%
O=C(/C=C/c1cccc(OCc2ccccc2)c1)c1cccnc1	2.3%	0.0%	-1.6%	-2.1%	39.8µM*
O=C(O)CCS(=O)(=O)c1nc(-c2cccs2)cc(C(F)(F)F)n1	8.8%	-8.9%	3.8%	-10.4%	?
CCCCCCCCCCCCCCCC(=O)OCC(O)C1OC(=O)C(O)=C1O (stereo unspecified)	/	/	4.5%	/	5.01µM*
Cn1ncc(S(=O)(=O)Cc2ccccc2)c(Cl)c1=O	1.0%	-3.2%	11.2µM*	-0.5%	?
CC(=O)N[C@@H](CSC/C=C(\C)CC/C=C(\C)CCC=C(C)C)C(=O)O	/	/	/	/	50.1µM*!
CCCNC(=O)c1nnsc1S(=O)(=O)c1ccc(Cl)cc1	7.9%	-29.1%	?	7.2%	?
Cc1ccc(Cn2cc(C(=O)c3ccc4c(c3)OCO4)c(=O)c3cc(C)ccc32)cc1	16.3%	/	-1.1%	-11.9%	9.0%
Cc1cc(NC(=O)CCCS(=O)(=O)c2nc(-c3cccs3)cc(C(F)(F)F)n2)no1	0.0%	-12.3%	-0.5%	14.4%	17.8µM*
O=C(/C=C/c1cccc([N+](=O)[O-])c1)Nc1ccc(NC(=O)c2cccs2)cc1	5.9%	-9.7%	4.6%	i	-2.1%
CCN(CC)C(=O)CSc1nc2c(sc(=S)n2CC)c(=O)n1-c1ccccc1	1.0%	2.7%	-6.0%	-7.6%	-1.1%
O=C1NC(Cc2ccccc2)c2nc3ccc(F)cc3c(=O)n2-c2cc(Cl)ccc21 (stereo unspecified)	/	4.5%	/	/	/
COc1ccc(NC2=C(NC(C)=O)C(=O)c3ccccc3C2=O)cc1	-9.0%	1.2%	-7.4%	-12.9%	-7.4%
CC(=O)c1ccc(N2CCN(c3ncnc4c3cnn4-c3cc(Cl)ccc3C)CC2)cc1	30.9%	/	-21.2%	-3.8%	-2.1%
O=C(CS)Nc1ccc2ccccc2c1	12.1%	-22.5%	-13.4%	-9.9%	79.4µM*
CCNc1cc2c(cc1O)CCC1C2CCC2(C)C(O)CCC12 (stereo unspecified)	2.6%	/	?	1.6%	79.4µM*
Cc1ccc(Cc2nc3ccccc3nc2SCC(=O)NCCc2ccccc2)cc1	7.8%	/	22.5%	3.2%	11.9%
CC(N)c1csc(Nc2ncccn2)n1 (stereo unspecified)	/	/	16.0%	/	/
CCC1(c2ccc(O)cc2)NC(=O)N(C)C1=O (stereo unspecified)	/	/	/	/	16.4%
Cc1nc2ccccc2n1CCc1ccccc1	0.9%	-0.1%	7.2%	1.9%	0.7%
COc1cc(C(=S)N2CCN(c3cccc(Cl)c3)CC2)ccc1O	-1.4%	?	-19.4%	-6.8%	39.8µM*
C=CCN=c1scc(-c2ccco2)n1/N=C/c1ccc(O)c(O)c1O	?	0.8%	10µM*	-4.2%	-12.0%
Cc1ccccc1NC(=O)CC1SC(=O)N(c2ccccc2)C1=O (stereo unspecified)	7.8%	4.5%	46.8%	0.5%	9.9%
